Several values for one entry are separate records, joined by “and”; a condition that tells them apart may be missing. Equal values may be shown once. The panel holds about 83,000 compounds, 20% with a hit somewhere; the sample as a whole holds those more often.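 Each cell line was grown in a 96-well plate and treated with one concentration of compound for 48 hours. Values below 10 were considered active.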 A structure can be active in one record and inactive in another. Activity calls are given as the source filed them.
Tests used:
Test in all cases: NCI-60 one-dose screen, 48 h (100 = growth as untreated, 0 = no growth, -100 = all killed)
UACC-62 melanoma = system: UACC-62 melanoma
DU-145 prostate = conditions: 10 µM
K-562 leukemia = conditions: 10 µM
MALME-3M melanoma = conditions: 10 µM
MDA-MB-231 breast = conditions: 10 µM
RXF 393 renal = conditions: 10 µM
SF-268 CNS = conditions: 10 µM
SF-295 CNS = conditions: 10 µM
SF-539 CNS = conditions: 10 µM
UACC-257 melanoma = conditions: 10 µM
M14 melanoma = conditions: 10 µM
HCT-15 colon = conditions: 10 µM
HT29 colon = conditions: 10 µM
SNB-75 CNS = conditions: 10 µM
Method: Growth inhibition of the SNB-75 human tumor cell line is measured as a screen for anti-cancer activity. Cells are grown in 96 well plates and exposed to the test compound for 48 hours. Compounds are tested at a single concentration, which is 10^-5 M for most compounds. The reported endpoint is percent growth (GI% or GIPRCNT), where numbers from 0 - 100% represent growth inhibition, and numbers from -100% - 0 represent cell death. For example, a value of 40 represents 60% growth inhibition. A value of 0 means no net growth occurred over the course of the experiment. A value of -40 indicates 40% of cells at the beginning of the experiment died by the end of the experiment. A value of -100 means all cells are dead at the end of the experiment.
NCI-60 Human Tumor Cell Lines Screen was performed using the standard one-dose NCI protocol, which is described in more detail at https://dtp.cancer.gov/discovery_development/nci-60/default.htm.
Compounds with GIPRCNT values below 10 were considered active. Activity score was based on GIPRCNT using the following formula: […]
Score is 0 for GIPRCNT values of 100 or above, 50 for GIPRCNT values of 0, and 100 for GIPRCNT values of -100.

SNB-19 CNS = conditions: 10 µM
U251 CNS = conditions: 10 µM
PC-3 prostate = conditions: 10 µM
SK-MEL-5 melanoma = conditions: 10 µM
LOX IMVI melanoma = conditions: 10 µM
SK-MEL-28 melanoma = conditions: 10 µM

Measured: growth

COc1cc([C@@H]2c3cc4c(cc3[C@@H](Nc3ccc(NC(=O)c5cc([N+](=O)[O-])cn5C)cc3)[C@H]3COC(=O)[C@H]23)OCO4)cc(OC)c1O
active: UACC-62 melanoma; 100 µM -35.1%

C=C1C(=O)OC2CC1C(OC(C)=O)C/C(C)=C/CC/C(C)=C\CCC2(C)O (configuration not stated)
inactive: MALME-3M melanoma 18.6% | MDA-MB-231 breast 20.3% | RXF 393 renal 13.1% | SF-268 CNS 27.1% | SF-295 CNS 106% | SF-539 CNS 11.2% | UACC-257 melanoma 58.2% | M14 melanoma 16.4% | SNB-75 CNS 19.8% | SNB-19 CNS 51.6% | U251 CNS 33.3% | PC-3 prostate 18.3% | SK-MEL-5 melanoma 55.8% | UACC-62 melanoma; 10 µM 44.5%
active: DU-145 prostate -5% | K-562 leukemia -40% | HCT-15 colon -80.1% | HT29 colon -45.1% | UACC-62 melanoma; 100 µM -94.6% | LOX IMVI melanoma 6.22%

Cc1ccc(Sc2ccccc2N)cc1
active: DU-145 prostate 6.34%
inactive: K-562 leukemia 108% | MALME-3M melanoma 116% | MDA-MB-231 breast 102% | RXF 393 renal 67.4% | SF-268 CNS 98.1% | SF-295 CNS 88.8% | SF-539 CNS 114% | UACC-257 melanoma 98.5% | M14 melanoma 99.5% | HCT-15 colon 21.2% | HT29 colon 26.1% | SNB-75 CNS 122% | SNB-19 CNS 95.6% | U251 CNS 84.3% | PC-3 prostate 74.4% | SK-MEL-5 melanoma 91.8% | UACC-62 melanoma; 10 µM 90.2% | LOX IMVI melanoma 76.1% | SK-MEL-28 melanoma 118%

Cc1cc(N(CCOS(C)(=O)=O)CCOS(C)(=O)=O)ccc1C=Nc1ccc(-c2nc(Cc3ccccc3)sc2C)cc1
active: UACC-257 melanoma 6.01% | SNB-75 CNS -1.26%
inactive: DU-145 prostate 11.8% | K-562 leukemia 21.7% | MALME-3M melanoma 58% | MDA-MB-231 breast 77.2% | RXF 393 renal 45.9% | SF-268 CNS 39.4% | SF-295 CNS 12.6% | SF-539 CNS 15% | M14 melanoma 25.8% | HCT-15 colon 55% | HT29 colon 46.2% | SNB-19 CNS 39.5% | U251 CNS 43.2% | PC-3 prostate 55% | SK-MEL-5 melanoma 45.2% | UACC-62 melanoma; 10 µM 37.8% | LOX IMVI melanoma 34.9%

O=[N+]([O-])c1cc[n+]([O-])cc1
inactive: DU-145 prostate 120% | K-562 leukemia 117% | MALME-3M melanoma 101% | MDA-MB-231 breast 95.9% | RXF 393 renal 114% | SF-268 CNS 107% | SF-295 CNS 101% | SF-539 CNS 122% | UACC-257 melanoma 76.5% | M14 melanoma 113% | HCT-15 colon 112% | HT29 colon 105% | SNB-19 CNS 88.5% | U251 CNS 111% | PC-3 prostate 101% | SK-MEL-5 melanoma 95% | UACC-62 melanoma; 10 µM 91.1% | LOX IMVI melanoma 96.3% | SK-MEL-28 melanoma 115%

COc1ccc(C(=O)C(CN(C)C)CN(C)C)cc1
inactive: DU-145 prostate 56.9% | MDA-MB-231 breast 104% | RXF 393 renal 63.9% | SF-268 CNS 96.5% | SF-295 CNS 102% | SF-539 CNS 96.3% | UACC-257 melanoma 73.1% | M14 melanoma 52% | HCT-15 colon 46.6% | SNB-75 CNS 76.4% | SNB-19 CNS 103% | U251 CNS 102% | PC-3 prostate 89.6% | SK-MEL-5 melanoma 101% | UACC-62 melanoma; 10 µM 73.4% | LOX IMVI melanoma 82.4% | SK-MEL-28 melanoma 83.1%
active: K-562 leukemia -19.4% | MALME-3M melanoma -70.7% | HT29 colon -77.3%

CN(C)CCOC1(Cc2ccc(Cl)cc2Cl)CCC(C(C)(C)C)CC1 (configuration not stated)
10.2% (inactive) and -63.9% (active): SK-MEL-5 melanoma
inactive: SF-268 CNS 46.1% and 34.9% | SF-539 CNS 39.7% and 46.6% | SNB-75 CNS 47.1% and 44.2% | PC-3 prostate 40.8% and 35.7%
active: K-562 leukemia -37.2% and -48.5% | MALME-3M melanoma -48.2% and -65.3% | MDA-MB-231 breast 7.18% and -26.3% | SF-295 CNS -44% and -69.9% | UACC-257 melanoma -33.6% and 2.54% | M14 melanoma -34.4% and -59.1% | HCT-15 colon -11.2% and -80.3% | HT29 colon -37.7% and -58.6% | U251 CNS -95.2% and -100% | UACC-62 melanoma; 10 µM -26% and -56.2% | LOX IMVI melanoma -100% | SK-MEL-28 melanoma -58.7% and -50%
22.7% (inactive) and 7.69% (active): DU-145 prostate
15.5% (inactive) and -25.9% (active): SNB-19 CNS
30.2% (inactive) and -32.5% (active): RXF 393 renal

C#CCN(Cc1ccc2nc(N)[nH]c(=O)c2c1)c1ccc(C(=O)NC(CCC(=O)O)C(=O)O)cc1 (configuration not stated)
inactive: DU-145 prostate 48.6% | K-562 leukemia 58.9% | MALME-3M melanoma 86.8% | RXF 393 renal 72.9% | SF-268 CNS 70.4% | SF-295 CNS 99.5% | UACC-257 melanoma 92.1% | M14 melanoma 44.7% | HCT-15 colon 65.5% | HT29 colon 62.5% | SNB-75 CNS 86.5% | U251 CNS 89.2% | PC-3 prostate 64.6% | SK-MEL-5 melanoma 100% | UACC-62 melanoma; 10 µM 81.6% | LOX IMVI melanoma 16% | SK-MEL-28 melanoma 95.2%
active: SF-539 CNS 0.195%

CC1=CC(=C(c2ccc(N)cc2)c2ccc(N)cc2)C=CC1=N
8.88% (active) and 16.1% (inactive): SF-539 CNS
-1.98% (active) and 23.7% (inactive): SNB-75 CNS
active: SF-295 CNS -7.28% | UACC-257 melanoma -6.06% and 8.33% | SK-MEL-5 melanoma -37.3% and -25.8%
0.759% (active) and 56.2% (inactive): MALME-3M melanoma
6.75% (active) and 10.4% (inactive): HT29 colon
-20.2% (active) and 22.6% (inactive): UACC-62 melanoma; 10 µM
6.87% (active) and 21.8% (inactive): MDA-MB-231 breast
-12.8% (active) and 62.6% (inactive): RXF 393 renal
inactive: DU-145 prostate 18.6% and 38.3% | K-562 leukemia 21.1% and 24.5% | SF-268 CNS 26.1% and 29% | M14 melanoma 27.4% | HCT-15 colon 53.9% and 73.4% | SNB-19 CNS 17.9% and 21.6% | U251 CNS 17.4% and 10.6% | SK-MEL-28 melanoma 28.8% and 45.9%
9.47% (active) and 18.5% (inactive): PC-3 prostate
7.6% (active) and 22.4% (inactive): LOX IMVI melanoma

Source: PubChem BioAssay (NCI)
